Reference: the supplement of paper PMC11732987, “Enantioselective OTUD7B fragment discovery through chemoproteomics screening and high-throughput optimisation” (Communications Chemistry, 2025)

How the values were obtained:
Experiment in all cases: log2 ratio of Biotin-Ahx-Ub-VS probe labelling (fragment/DMSO); higher = less target engagement (more negative = stronger competition), active = hit call of the paper (q ≤ 0.05, log2 ratio ≤ -1)
Conditions in all cases: compound concentration: 200 uM; treatment time: 3 h
[1] = molecular target: USP34 (UniProt Q70CQ2)
USP34, sequence (Q70CQ2 whole entry, the tested form may be a part): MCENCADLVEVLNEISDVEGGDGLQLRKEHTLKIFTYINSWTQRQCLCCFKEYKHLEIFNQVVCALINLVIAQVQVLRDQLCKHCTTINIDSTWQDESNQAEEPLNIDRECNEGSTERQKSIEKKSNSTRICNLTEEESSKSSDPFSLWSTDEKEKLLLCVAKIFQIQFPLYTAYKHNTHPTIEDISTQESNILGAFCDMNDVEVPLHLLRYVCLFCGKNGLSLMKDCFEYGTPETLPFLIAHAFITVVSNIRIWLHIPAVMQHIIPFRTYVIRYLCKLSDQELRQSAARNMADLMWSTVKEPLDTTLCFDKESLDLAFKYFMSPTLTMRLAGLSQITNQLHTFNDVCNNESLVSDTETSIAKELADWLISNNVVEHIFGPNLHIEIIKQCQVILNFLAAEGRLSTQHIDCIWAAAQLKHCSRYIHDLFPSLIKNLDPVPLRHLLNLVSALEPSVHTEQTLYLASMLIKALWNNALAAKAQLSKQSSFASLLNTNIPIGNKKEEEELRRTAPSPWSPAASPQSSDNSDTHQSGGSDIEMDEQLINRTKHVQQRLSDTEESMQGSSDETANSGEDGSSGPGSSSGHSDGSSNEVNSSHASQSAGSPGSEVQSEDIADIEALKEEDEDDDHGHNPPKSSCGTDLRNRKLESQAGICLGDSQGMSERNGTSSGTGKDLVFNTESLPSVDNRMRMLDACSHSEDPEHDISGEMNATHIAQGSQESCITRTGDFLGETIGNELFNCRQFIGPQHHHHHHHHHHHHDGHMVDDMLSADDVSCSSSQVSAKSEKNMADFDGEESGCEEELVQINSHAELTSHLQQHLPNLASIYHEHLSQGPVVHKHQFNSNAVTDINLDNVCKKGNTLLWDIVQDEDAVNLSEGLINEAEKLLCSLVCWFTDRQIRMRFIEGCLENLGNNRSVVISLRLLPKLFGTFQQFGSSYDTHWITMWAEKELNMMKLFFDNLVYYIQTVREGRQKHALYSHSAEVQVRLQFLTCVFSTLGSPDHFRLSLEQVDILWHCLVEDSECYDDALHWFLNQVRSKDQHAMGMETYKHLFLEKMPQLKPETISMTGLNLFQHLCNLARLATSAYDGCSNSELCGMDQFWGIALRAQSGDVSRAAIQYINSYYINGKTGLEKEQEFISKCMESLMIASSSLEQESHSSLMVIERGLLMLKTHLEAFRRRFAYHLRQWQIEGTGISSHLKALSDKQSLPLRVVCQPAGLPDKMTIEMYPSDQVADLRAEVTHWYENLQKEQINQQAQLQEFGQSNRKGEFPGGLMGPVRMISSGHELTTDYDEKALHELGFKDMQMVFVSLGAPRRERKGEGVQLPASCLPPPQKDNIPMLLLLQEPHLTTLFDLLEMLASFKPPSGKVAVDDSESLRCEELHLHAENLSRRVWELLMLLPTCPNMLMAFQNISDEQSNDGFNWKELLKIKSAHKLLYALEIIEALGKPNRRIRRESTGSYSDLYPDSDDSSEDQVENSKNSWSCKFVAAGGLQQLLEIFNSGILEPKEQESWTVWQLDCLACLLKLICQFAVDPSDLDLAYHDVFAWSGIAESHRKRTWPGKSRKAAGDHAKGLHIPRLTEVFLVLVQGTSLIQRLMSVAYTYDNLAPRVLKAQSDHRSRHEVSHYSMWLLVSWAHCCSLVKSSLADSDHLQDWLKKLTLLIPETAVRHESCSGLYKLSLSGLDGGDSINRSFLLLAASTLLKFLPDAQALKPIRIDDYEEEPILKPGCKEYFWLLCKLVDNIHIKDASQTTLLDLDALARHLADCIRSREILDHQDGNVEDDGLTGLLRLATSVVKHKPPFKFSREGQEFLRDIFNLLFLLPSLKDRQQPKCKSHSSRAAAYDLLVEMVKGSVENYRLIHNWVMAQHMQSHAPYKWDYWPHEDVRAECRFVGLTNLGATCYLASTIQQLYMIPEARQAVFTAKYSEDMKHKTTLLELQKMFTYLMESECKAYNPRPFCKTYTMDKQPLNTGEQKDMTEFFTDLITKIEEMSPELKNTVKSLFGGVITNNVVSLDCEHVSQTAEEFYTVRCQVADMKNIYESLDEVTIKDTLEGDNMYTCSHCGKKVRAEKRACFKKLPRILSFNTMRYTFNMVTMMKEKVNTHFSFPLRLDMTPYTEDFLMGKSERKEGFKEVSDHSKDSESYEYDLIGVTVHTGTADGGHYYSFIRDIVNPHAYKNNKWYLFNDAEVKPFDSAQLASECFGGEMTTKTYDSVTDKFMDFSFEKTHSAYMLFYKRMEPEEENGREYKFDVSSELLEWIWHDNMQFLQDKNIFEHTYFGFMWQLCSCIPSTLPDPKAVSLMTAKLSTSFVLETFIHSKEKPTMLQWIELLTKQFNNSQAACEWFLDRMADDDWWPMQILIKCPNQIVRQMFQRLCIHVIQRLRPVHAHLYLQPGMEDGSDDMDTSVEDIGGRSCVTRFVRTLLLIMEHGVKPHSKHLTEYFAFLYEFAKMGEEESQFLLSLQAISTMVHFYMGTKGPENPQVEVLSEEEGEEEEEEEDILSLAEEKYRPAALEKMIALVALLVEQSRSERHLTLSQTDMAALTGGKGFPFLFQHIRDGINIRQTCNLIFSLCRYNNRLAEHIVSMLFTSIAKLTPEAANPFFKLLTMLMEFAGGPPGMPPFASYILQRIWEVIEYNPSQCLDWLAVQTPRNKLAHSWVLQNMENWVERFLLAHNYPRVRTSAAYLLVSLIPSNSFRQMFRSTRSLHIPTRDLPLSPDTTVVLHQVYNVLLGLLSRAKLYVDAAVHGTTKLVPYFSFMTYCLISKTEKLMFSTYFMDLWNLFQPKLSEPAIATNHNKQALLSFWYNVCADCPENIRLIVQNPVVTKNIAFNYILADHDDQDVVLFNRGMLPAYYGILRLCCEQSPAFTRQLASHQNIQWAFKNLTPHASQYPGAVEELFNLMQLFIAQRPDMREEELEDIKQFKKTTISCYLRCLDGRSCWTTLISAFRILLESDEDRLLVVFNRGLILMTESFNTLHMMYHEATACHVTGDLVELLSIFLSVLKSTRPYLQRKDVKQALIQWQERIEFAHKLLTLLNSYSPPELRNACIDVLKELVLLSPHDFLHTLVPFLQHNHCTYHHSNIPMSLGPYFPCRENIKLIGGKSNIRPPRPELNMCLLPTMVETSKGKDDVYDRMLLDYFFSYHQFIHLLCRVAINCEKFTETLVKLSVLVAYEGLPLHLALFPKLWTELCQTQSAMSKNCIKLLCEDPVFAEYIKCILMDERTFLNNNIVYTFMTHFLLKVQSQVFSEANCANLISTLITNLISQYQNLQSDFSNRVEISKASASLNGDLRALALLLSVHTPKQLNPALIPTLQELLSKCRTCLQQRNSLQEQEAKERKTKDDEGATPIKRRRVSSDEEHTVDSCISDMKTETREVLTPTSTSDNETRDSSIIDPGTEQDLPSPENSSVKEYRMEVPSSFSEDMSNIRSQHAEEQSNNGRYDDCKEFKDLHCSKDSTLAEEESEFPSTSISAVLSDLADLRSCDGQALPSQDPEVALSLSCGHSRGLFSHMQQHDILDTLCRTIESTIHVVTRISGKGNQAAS
In short: (§1)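 Using Biotin-Ahx-Ub-VS at 0.5 µM final for 1 h, DUBs were labelled in HEK293T lysate (495 µg per sample) that had first been treated in triplicate with fragment at 200 µM or vehicle for 3 h. NeutrAvidin enrichment, LysC and trypsin digestion and diaPASEF LC-MS/MS followed. Spectronaut label-free quantities were global-median-normalised. Values are average log2 fragment/vehicle ratios by unpaired t-test, using proteins with ≥2 unique peptides.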

[2] = molecular target: T1, USP36 (UniProt Q9P275)
T1 sequence (whole entry): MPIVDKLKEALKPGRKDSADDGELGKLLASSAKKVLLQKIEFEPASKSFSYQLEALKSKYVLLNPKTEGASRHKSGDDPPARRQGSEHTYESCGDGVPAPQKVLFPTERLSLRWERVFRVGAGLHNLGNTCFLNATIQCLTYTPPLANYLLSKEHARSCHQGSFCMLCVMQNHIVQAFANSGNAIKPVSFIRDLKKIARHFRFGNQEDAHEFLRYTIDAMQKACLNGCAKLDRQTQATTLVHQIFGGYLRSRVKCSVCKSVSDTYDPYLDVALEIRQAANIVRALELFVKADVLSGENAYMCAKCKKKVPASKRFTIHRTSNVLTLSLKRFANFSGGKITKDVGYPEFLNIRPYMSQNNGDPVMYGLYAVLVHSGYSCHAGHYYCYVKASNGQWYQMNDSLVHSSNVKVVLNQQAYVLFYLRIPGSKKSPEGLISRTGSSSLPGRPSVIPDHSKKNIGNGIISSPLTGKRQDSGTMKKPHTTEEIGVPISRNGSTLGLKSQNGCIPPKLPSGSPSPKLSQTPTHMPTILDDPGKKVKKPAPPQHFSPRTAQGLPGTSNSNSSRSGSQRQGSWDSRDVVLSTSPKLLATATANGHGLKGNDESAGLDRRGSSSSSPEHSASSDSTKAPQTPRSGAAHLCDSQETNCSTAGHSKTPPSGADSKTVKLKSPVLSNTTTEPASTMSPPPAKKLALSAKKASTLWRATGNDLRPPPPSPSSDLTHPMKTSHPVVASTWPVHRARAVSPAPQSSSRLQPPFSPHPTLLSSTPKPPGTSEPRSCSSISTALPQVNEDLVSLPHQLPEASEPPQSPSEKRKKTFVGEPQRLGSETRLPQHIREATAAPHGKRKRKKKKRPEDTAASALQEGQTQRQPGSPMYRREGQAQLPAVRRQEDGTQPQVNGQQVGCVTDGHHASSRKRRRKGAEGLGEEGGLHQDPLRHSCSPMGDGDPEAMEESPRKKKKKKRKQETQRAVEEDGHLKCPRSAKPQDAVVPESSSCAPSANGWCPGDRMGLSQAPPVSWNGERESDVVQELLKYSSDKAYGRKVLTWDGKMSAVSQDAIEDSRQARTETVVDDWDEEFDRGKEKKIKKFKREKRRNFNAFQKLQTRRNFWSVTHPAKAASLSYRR
In short: as §1

[3] = molecular target: T2, USP38 (UniProt Q8NB14)
T2 sequence (whole entry): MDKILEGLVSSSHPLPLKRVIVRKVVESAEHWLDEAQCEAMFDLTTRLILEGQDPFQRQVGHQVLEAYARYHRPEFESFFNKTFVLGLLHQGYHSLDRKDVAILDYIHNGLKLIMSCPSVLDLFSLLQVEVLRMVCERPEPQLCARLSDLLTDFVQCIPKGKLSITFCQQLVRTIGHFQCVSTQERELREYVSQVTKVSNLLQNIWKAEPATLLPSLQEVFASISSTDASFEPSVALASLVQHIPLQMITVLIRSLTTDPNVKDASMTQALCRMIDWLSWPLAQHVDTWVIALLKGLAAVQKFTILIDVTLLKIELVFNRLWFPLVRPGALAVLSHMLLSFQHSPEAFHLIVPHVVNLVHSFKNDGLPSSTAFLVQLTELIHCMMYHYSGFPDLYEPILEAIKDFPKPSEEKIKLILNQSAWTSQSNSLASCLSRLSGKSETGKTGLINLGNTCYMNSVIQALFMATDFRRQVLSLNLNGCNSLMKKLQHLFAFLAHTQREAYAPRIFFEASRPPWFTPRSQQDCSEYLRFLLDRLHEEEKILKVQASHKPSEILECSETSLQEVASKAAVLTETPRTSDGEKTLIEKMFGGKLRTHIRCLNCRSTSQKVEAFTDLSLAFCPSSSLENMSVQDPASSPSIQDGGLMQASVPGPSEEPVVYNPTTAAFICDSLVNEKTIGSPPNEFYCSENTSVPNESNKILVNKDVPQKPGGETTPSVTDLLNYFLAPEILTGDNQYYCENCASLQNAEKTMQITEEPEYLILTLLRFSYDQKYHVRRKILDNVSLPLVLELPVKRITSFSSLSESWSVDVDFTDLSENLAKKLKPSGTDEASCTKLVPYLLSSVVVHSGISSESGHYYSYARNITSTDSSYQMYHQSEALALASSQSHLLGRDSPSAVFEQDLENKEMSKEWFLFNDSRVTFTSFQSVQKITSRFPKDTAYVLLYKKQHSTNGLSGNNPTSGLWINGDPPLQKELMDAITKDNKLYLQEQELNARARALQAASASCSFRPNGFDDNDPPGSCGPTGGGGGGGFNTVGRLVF
In short: as §1

[4] = molecular target: T3, USP39 (UniProt Q53GS9)
T3 sequence (whole entry): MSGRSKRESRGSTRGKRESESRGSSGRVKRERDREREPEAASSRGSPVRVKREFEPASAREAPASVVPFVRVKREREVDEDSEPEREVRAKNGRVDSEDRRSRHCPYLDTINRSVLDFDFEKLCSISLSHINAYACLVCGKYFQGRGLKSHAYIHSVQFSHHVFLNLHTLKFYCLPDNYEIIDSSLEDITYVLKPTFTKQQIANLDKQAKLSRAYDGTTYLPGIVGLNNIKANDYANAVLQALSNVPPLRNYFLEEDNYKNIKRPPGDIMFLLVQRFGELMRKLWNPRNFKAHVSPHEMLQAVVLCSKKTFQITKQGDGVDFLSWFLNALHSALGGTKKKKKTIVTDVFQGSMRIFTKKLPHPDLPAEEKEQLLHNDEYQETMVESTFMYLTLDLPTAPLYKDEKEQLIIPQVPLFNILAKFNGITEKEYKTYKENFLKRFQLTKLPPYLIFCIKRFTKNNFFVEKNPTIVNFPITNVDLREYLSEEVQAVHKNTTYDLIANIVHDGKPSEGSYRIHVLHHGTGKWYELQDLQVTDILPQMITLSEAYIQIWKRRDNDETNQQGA
In short: as §1

[5] = molecular target: T4, USP4 (UniProt Q13107)
T4 sequence (whole entry): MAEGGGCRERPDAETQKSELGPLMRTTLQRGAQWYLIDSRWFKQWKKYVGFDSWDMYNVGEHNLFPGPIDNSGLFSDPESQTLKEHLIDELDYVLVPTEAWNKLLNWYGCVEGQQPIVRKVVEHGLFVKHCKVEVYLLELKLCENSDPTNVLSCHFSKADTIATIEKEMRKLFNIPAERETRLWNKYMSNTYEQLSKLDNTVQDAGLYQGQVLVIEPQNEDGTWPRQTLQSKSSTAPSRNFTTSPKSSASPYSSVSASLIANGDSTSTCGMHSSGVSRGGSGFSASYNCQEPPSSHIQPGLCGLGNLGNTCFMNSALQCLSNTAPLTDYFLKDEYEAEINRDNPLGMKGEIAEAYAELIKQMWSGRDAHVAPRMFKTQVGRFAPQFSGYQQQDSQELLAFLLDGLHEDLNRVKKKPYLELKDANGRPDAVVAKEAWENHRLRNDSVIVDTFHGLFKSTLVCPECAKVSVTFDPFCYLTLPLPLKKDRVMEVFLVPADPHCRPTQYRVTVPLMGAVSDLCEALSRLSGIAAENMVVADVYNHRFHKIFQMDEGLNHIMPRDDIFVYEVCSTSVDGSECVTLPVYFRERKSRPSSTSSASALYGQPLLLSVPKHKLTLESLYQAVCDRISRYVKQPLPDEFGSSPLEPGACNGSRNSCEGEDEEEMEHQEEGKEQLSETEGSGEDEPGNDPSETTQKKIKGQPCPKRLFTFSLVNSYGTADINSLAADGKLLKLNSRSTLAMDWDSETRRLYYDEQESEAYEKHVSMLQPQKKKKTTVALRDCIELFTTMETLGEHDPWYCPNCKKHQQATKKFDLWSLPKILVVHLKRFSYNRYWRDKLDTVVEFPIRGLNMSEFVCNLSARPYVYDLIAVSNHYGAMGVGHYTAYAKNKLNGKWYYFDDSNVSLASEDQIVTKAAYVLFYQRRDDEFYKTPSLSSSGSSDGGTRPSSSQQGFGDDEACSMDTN
In short: as §1

Measured: log2 ratio of Biotin-Ahx-Ub-VS probe labelling

Cl.Cn1c(CNC(=O)CCl)nc2cccnc21
inactive: [1] -0.174 | [2] -0.125 | [3] 0.0315 | [4] 0.234 | [5] -0.102
